The list is not random: actives were taken first. Their share in the collection is about 4.2%.
PTK2B oligo ant = Pyk2 (human) oligomerization antagonism | Q14289 | Q293 cells, Pyk2 FERM NanoBiT luminescence; active compounds read low | z-score (the deposit names both 25 µM and 10 µM) | actives 0.83% (n = 99,000);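 active = Z-score of -3 or lower, scaled per plate to the spread of control and sample wells; inactive = z-score above -3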;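 note: negative z-score means lost luminescence so less FERM oligomerization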
Mac1 fbg inh = blocks human CD11b/CD18 adhesion to fibrinogen. K562 CD11b/CD18 adhesion to fibrinogen, ATPlite luminescence; Mn2+ added to activate the integrin. inhibition, % at 10 µM. actives 0.54% (n = 93,000). AID 1497;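 active = primary inhibition of 50% or more at 10 µM, then 40% or more on retest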
Cav32 inh = human Cav3.2 channel inhibition, primary screen | O95180 | Cav3.2-expressing cells, Fluo-4 calcium fluorescence FDSS; active compounds read low | B-score at 10 µM | actives 4% (n = 100,000);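 active = single-dose well whose peak fluorescence ratio is a statistical outlier from its plate by either plate-standardised score or position-corrected B-score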
E coli RNAP = inhibitors of Escherichia coli RNA polymerase. E. coli RNA polymerase, fluorescence transcription assay. actives 0.2% (n = 62,000). P0A8V2. inhibition, %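 (tested at 10 µM)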; in the data active = inhibition above about 20%
Target sequence (P0A8V2 whole entry, looked up): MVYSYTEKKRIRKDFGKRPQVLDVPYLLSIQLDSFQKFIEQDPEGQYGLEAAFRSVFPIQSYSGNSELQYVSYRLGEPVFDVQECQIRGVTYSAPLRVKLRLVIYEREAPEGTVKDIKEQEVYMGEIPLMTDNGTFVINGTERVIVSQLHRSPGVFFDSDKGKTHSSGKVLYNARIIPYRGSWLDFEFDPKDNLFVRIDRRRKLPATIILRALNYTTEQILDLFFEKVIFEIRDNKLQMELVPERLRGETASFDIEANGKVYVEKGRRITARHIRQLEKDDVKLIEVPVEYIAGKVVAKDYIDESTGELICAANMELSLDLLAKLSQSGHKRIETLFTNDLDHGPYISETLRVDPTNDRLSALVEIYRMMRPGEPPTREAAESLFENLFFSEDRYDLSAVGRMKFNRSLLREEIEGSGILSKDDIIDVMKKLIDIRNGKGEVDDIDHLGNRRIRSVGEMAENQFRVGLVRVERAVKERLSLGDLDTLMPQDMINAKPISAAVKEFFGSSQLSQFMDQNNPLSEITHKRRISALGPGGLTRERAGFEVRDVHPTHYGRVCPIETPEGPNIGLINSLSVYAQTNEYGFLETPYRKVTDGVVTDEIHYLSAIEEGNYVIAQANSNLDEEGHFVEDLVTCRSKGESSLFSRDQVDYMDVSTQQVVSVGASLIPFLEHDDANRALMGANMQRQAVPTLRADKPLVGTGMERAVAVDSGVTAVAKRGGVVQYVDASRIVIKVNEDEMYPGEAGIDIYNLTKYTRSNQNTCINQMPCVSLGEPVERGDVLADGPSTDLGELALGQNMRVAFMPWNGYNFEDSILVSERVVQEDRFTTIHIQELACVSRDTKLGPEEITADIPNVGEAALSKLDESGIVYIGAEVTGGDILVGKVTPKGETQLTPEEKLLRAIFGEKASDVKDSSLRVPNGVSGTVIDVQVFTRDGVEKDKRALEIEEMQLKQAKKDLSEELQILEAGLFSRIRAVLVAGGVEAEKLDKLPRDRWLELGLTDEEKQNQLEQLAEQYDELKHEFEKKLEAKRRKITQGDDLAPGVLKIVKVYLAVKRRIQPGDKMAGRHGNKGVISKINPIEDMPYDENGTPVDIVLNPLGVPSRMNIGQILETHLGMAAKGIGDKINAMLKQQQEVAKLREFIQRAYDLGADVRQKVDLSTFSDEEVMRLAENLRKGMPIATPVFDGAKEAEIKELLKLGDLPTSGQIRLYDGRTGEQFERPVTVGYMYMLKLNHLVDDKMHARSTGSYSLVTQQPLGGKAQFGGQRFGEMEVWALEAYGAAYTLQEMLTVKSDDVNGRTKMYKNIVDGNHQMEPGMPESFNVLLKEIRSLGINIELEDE
CD11b adhes enh = CD11b/CD18-fibrinogen binding enhancement | K562 CD11b/CD18 adhesion to fibrinogen, ATPlite luminescence | activation, % at 10 µM | actives 0.07% (n = 93,000) | AID 1499;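 active = 10 µM primary screen giving 50% or more activity, confirmed by 40% or more on retest at that dose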
A number is an active result; - = inactive; . = no result given.

SMILES	PTK2B oligo ant	Mac1 fbg inh	Cav32 inh	E coli RNAP	CD11b adhes enh
Cc1csc(NC(=O)CSc2nsc(SCC(=O)Nc3nc(C)cs3)c2C#N)n1	-4.4	-	-	-	-
CC1CCN(C(=O)C2CCN(C(=O)c3cc4sccc4n3Cc3ccc(F)cc3)CC2)CC1	-	-	-4.1	-	-
CC1CC1C(=O)Nc1nc(-c2ccccc2)cs1 (configuration not stated)	-	-	-4	.	-
O=C(NCc1ccco1)c1ccc2c(c1)C(=O)N(Cc1ccccc1)C2=O	-	-	-4.7	-	-
O=C(c1cc2sccc2n1Cc1ccc(F)cc1)N1CCCc2ccccc21	-	.	-3.8	.	.
O=C1CCC(c2ccc(-n3ccnc3)cc2)=NN1	.	.	-	.	.
CCOC(=O)c1cnn(-c2cc(Oc3cccc(C)c3)ncn2)c1N	-	-	-	.	-
O=C(Nc1nc2nc(-c3ccccc3)cc(-c3ccccc3)n2n1)c1ccco1	-3.5	-	-	-	-
O=C(Nc1nnc(-c2ccccc2Cl)o1)c1ccco1	-	-	-	-	-
CCCSc1nc(N2CCOCC2)c2c(c1C#N)CCCC2	-	-	-6.6	-	-
Cc1ccc(N2C(=O)CC2(C#N)c2ccc(OCc3ccccc3)cc2)cc1 (configuration not stated)	-	-	-	.	-
CCCNC(=O)[C@H](Cc1c[nH]c2ccccc12)NC(=O)c1ccccc1Cl	.	-	.	.	-
CCSC1=C(C#N)C(c2cccs2)C(C(=O)OC)=C(C)N1 (configuration not stated)	-	-	-	-	-
Cc1ccc(NS(=O)(=O)c2cc(C(=O)Nc3cccc(N(C)S(C)(=O)=O)c3)ccc2C)c(C)c1	-	.	.	.	.
O=C(CN1CCOCC1)N(c1ccccc1)c1ccc2ccccc2c1	-	-	-	-	-
Cc1cccc(Nc2nc(-c3ccccn3)cs2)n1	-	-	-3.6	-	-
O=C1CC(N(C(=O)c2ccco2)c2cccc(Cl)c2)C(=O)N1c1cccc(Cl)c1 (configuration not stated)	-	-	-	.	-
CCOC(=O)c1c(-c2cccs2)csc1NC(C)=O	-	.	-	.	.
Cc1ccccc1NC(=O)C(C)O/N=C/c1cccc([N+](=O)[O-])c1 (configuration not stated)	-	-	-	.	-
O=C(COC(=O)c1ccccn1)Nc1ccc(S(=O)(=O)N2CCOCC2)cc1	-	-	-	.	-
Cc1nc(CS(=O)(=O)c2ccc(Cl)cc2)cc(Sc2ccc(Cl)cc2)n1	-	-	-5.3	.	-
COc1ccc(/C=N/Nc2nncc3ccccc23)cc1	.	94.9	.	.	-
CCN(CC)c1ccc(NC(=O)CN2CCN(c3nc(C)cc(C)n3)CC2)cc1	-	-	-4.21	-	-
COc1ccc(OC)c(CCNC(=O)Cn2sc3nc(C)cc(C)c3c2=O)c1	.	52	-	-	-
CCOC(=O)/C(=N\Nc1cc(Cl)ccc1Cl)N1CCN(CC)CC1	.	-	.	.	-
SMILES	PTK2B oligo ant	Mac1 fbg inh	Cav32 inh	E coli RNAP	CD11b adhes enh
CCn1c(COc2ccccc2C)nc2ccccc21	-	.	-	.	.
NC(=S)N/N=C/c1ccc(-c2cc(Cl)ccc2Cl)o1	-3	-	-	.	-
CCCOc1ccc([N+](=O)[O-])cc1C1NC(=S)NC(c2ccccc2)=C1C(=O)OCC (configuration not stated)	-4.1	.	-	.	.
CCCCOc1ccc(/C=C/C(=O)OCC(=O)NC(=O)NCC(C)C)cc1OCC	.	-	.	.	-
CCc1nc2ccccc2c(C(=O)OCC(=O)Nc2ccc(S(=O)(=O)N3CCOCC3)cc2)c1C	-4.4	-	-	-	-
COC(=O)Cc1ccc(NC(=O)c2ccc(C)c(C)c2)cc1	-	-	-	.	-
CCOC(=O)c1ccc(Oc2nc(NC)nc(Nc3ccccc3)n2)cc1	-	-	-	.	-
Cc1ccc(C)c(N2CCN(C(=O)CCCn3c(=S)[nH]c4cc5c(cc4c3=O)OCO5)CC2)c1	-	-	-8.6	-	-
CN(C)S(=O)(=O)Oc1ccsc1C(=O)Nc1ccc(Cl)cc1	-	.	-4.4	.	.
Cc1ccc(C)c(-n2c(N)c(C(N)=O)sc2=S)c1	-	.	.	40	.
O=S(=O)(/C=C/c1ccccc1)Oc1ccccc1	-	-	-	.	-
O=C(COC(=O)/C=C/C(=O)OCC(=O)NC12CC3CC(CC(C3)C1)C2)NC12CC3CC(CC(C3)C1)C2	.	-	.	.	-
O=S(=O)(c1ccc(-c2nnc(SCc3nnc(-c4ccccc4)o3)o2)cc1)N1CCCC1	-	-	-	-	-
Cc1ccc(S(=O)(=O)N2CCOCC2)cc1C(=O)Nc1nc2ccccc2[nH]1	.	-	.	.	-
O=S(=O)(Cc1cc(Oc2ccccc2)nc(-c2ccccc2)n1)c1ccccc1	-	-	-5.1	.	-
CCCC(=O)Nc1cc(C)c2c(=O)oc3ccccc3c2n1	.	.	-3.9	-	.
Cc1nc2sc(C(c3ccco3)N3CCC(C)CC3)c(O)n2n1 (configuration not stated)	.	.	-	-	.
O=C(NC1CCCCC1)C(c1ccccc1)N(Cc1ccco1)C(=O)Cn1cnc2ccccc21 (configuration not stated)	-	.	-5.9	-	.
COc1ccc(CNC(=O)C(c2ccc(C)o2)N(Cc2cccs2)C(=O)Cc2cccs2)cc1 (configuration not stated)	-	.	-7.6	.	.
O=c1c2ccccc2nc(SCc2cn3ccsc3n2)n1-c1ccc(F)cc1	-3.26	-	-	-	-
Oc1ccccc1N=Nc1nc(-c2ccccc2)c(-c2ccccc2)[nH]1	-3.76	-	-	.	-
Cc1ccc(Cl)cc1N1CCN(C(=O)CN(C2CCCCC2)S(C)(=O)=O)CC1	-	.	-4.9	.	.
COc1cccc(OCCc2c(C)n[nH]c2C)c1	-	-	-	.	-
CCC(C)NCCCCOc1ccc(C)cc1[N+](=O)[O-] (configuration not stated)	-	.	-	.	.
COCCN(C(=O)Cc1cccs1)C(C(=O)NCc1ccc(OC)cc1)c1ccc(C)cc1 (configuration not stated)	-	-	-	.	-
SMILES	PTK2B oligo ant	Mac1 fbg inh	Cav32 inh	E coli RNAP	CD11b adhes enh
CCOC(=O)C1=C(c2ccccc2)NC(SCC(=O)Nc2ccccc2C)=C(C#N)C1c1ccco1 (configuration not stated)	-3.7	-	-7.45	-	-
CCCc1nc2ccccc2n1CCOc1ccccc1	-	-	-5.28	.	-
COc1ccc(Cl)cc1NC(=O)CC(C)c1ccccc1 (configuration not stated)	-	-	-7.6	.	-
CC(C)(C)N1CC(c2nc3ccccc3n2Cc2ccc(Cl)cc2)CC1=O (configuration not stated)	-	-	-	.	-
CCOC(=O)c1c(NC(=O)c2ccc(N3C(=O)[C@@H]4[C@H](C3=O)[C@H]3C=C[C@@H]4C3)cc2)sc2c1CCCC2	.	-	.	.	-
COC(=O)C1=C(Nc2ccc(C)cc2)C=C(C)C(C(=O)OC)C1c1ccc(OC)cc1 (configuration not stated)	-	.	-4.1	.	.
CC(C)CC(NC(=O)C(COC(C)(C)C)NC(=O)C(Cc1ccc(O)cc1)NC(=O)C(CO)NC(=O)C(Cc1c[nH]c2ccccc12)NC(=O)C(Cc1cnc[nH]1)NC(=O)C1CCC(=O)N1)C(=O)N[C@@H](CCCN=C(N)N)C(=O)N1CCCC1C(=O)NNC(N)=O (some centres not stated)	.	.	-	.	.
CCO[C@H]1OC(C(=O)N2CCOCC2)=C[C@@H](c2ccc(Br)cc2)[C@@H]1CCCO	.	.	-	.	.
